The supplement of paper PMC10981050
Values joined by “and” are separate entries in the source; they are usually repeats but may differ in a detail not shown here. Equal entries are not always repeated. Structures can show the parent of a compound that is named as a salt.

How the values were obtained:
Test in all cases: cell viability relative to vehicle control; higher = less cytotoxic
Settings in all cases: 10 µM
K562 = system: K562
How it was run: (§1)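 CRISPR-edited mutant clones and isogenic wild-type clones from four leukaemia lines were screened against Selleck bioactive, kinase and epigenetic probe libraries, with identity-inconsistent compounds excluded. Each compound was acoustically dispensed at a single 10 µM dose into 384-well plates holding 2000 cells in 50 µL medium per well. After 48 h the supernatant was removed and CellTiter-Glo luminescence was read. Viability was expressed as percent of the on-plate vehicle control and analysed in Genedata Screener.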

MARIMO = system: MARIMO
How it was run: as §1

MOLM14 = system: MOLM14
How it was run: as §1

OCI-AML2 = system: OCI-AML2
How it was run: as §1

SMILES	cell viability (K562; SRSF2 genotype: SRSF2 P95H/wt)	cell viability (K562; SRSF2 genotype: SRSF2 wt/wt) [%]	cell viability (MARIMO; SRSF2 genotype: SRSF2 P95H/wt) [%]	cell viability (MARIMO; SRSF2 genotype: SRSF2 wt/wt) [%]	cell viability (MOLM14; SRSF2 genotype: SRSF2 P95H/wt) [%]	cell viability (MOLM14; SRSF2 genotype: SRSF2 wt/wt) [%]	cell viability (OCI-AML2; SRSF2 genotype: P95H/wt) [%]	cell viability (OCI-AML2; SRSF2 genotype: wt/wt) [%]
CCOC(=O)[C@H](CCc1ccccc1)N[C@@H](C)C(=O)N1Cc2cc(OC)c(OC)cc2C[C@H]1C(=O)O [Moexipril HCl]	93.9% and 103%	104	110	105	106	109	104	95.9
CN1CC[C@H](c2c(O)cc(O)c3c(=O)cc(-c4ccccc4Cl)oc23)[C@H](O)C1 [Flavopiridol (Alvocidib)]	6.41% and 17.6%	8.24	10.4	4.67	3.1	0.32	4.93	15.2
COC(=O)C1=CO[C@@H](O[C@@H]2O[C@H](CO)[C@@H](O)[C@H](O)[C@H]2O)[C@@H]2[C@@]3(C)O[C@H]3[C@@H](O)[C@]12O [Sesamoside]	101% and 102%	104	102	98.4	109	105	104	107
OCCN1C[C@H](O)[C@@H](O)[C@H](O)[C@H]1CO [Miglitol (Glyset)]	98.3% and 109%	101	106	102	106	106	107	94.9
CCC(=O)O[C@]1(C(=O)SCF)[C@H](C)C[C@H]2[C@@H]3C[C@H](F)C4=CC(=O)C=C[C@]4(C)[C@@]3(F)[C@@H](O)C[C@@]21C [Fluticasone propionate (Flonase, Veramyst)]	92.7% and 86.5%	88	87.8	99	85.3	83.2	86.7	108
Cc1cc(C)cc(C(=O)NOCCCCCC(=O)NO)c1	1.41% and 17.1%	4.57	7.1	10.6	0.7	0.46	2.75	5.29
OC[C@H]1NC[C@H](O)[C@@H](O)[C@@H]1O [1-Deoxynojirimycin]	103% and 98.1%	94.5	103	107	97.8	106	96.4	108
CCCCN1CCCCC1C(=O)Nc1c(C)cccc1C (stereo unspecified) [Bupivacaine hydrochloride (Marcain)]	92% and 102%	98.8	97.7	103	98.5	102	100	104
O=C(O)C(Cc1c[nH]c2ccccc12)N1C(=O)c2ccccc2C1=O (stereo unspecified)	104% and 96.9%	103	96.8	104	99.2	99.3	93.2	98.5
O=C(O)CCc1c[nH]c2ccccc12 [3-Indolepropionic acid]	92.7% and 95.1%	102	98.8	96.4	97.8	96.9	103	98.3
Nc1nc2n[nH]nc2c(=O)[nH]1 [Azaguanine-8]	85.3% and 81.8%	82.5	76.2	68.1	82.7	86.6	70.9	54.6
O=S(=O)(N=Cc1c(O)ccc2ccccc12)c1cccs1	100% and 99.8%	95.2	100	97.3	100	99	101	103
CNC(=O)CN1CCC(Oc2cc3c(Nc4cccc(Cl)c4F)ncnc3cc2OC)CC1	85.2% and 96%	91.9	93.6	100	79.5	93.1	73.8	79.5
Cc1ccccc1C(=O)Nc1ccc(C(=O)N2CCCC(N(C)C)c3ccccc32)cc1 (stereo unspecified) [Mozavaptan]	93.3% and 90.1%	85	88.9	93.2	97.1	102	95.5	97.1
CC(C)C[C@H](NC(=O)CNC(=O)c1cc(Cl)ccc1Cl)B1OC(=O)CC(CC(=O)O)(C(=O)O)O1 (stereo partly specified) [Ixazomib Citrate (MLN9708)]	2.32% and 2.83%	4.01	0.72	2.45	0.35	0.36	0.42	1.49
CC[C@@]1(O)C(=O)OCc2c1cc1n(c2=O)Cc2cc3cc(O)ccc3nc2-1 [Hydroxy Camptothecine]	10.4% and 26.6%	9.83	4.88	4.13	0.53	0.32	0.49	2.23
Cc1cc(CS(=O)(=O)c2ccccc2)cc(OCc2ccc(CN3CCC[C@@H]3CO)cc2)c1	98.9% and 101%	95.6	98.9	103	96.5	104	98.7	92.6
COc1ccc(C(NC(=O)c2cnc(-c3cccnn3)[nH]c2=O)c2ccc(OC)cc2)cc1	115% and 108%	111	99	99.6	104	104	106	113
Cc1ccc(Nc2nccc(N(C)c3ccc4c(C)n(C)nc4c3)n2)cc1S(N)(=O)=O [Pazopanib HCl]	49.1% and 57.7%	51	54.5	46.3	36.4	39.8	28.3	33.9
C[C@@H]1CC[C@H]2C(C)(C)[C@H]3C[C@@]12CC[C@@]3(C)O [Cedrol]	106% and 97.2%	96.6	103	107	104	104	98.2	112
CCOC(=O)/C=C\C(=O)OCC [Diethylmaleate]	102% and 96.1%	99.8	97.5	109	104	105	98.9	111

SMILES	cell viability (K562; SRSF2 genotype: SRSF2 P95H/wt)	cell viability (K562; SRSF2 genotype: SRSF2 wt/wt) [%]	cell viability (MARIMO; SRSF2 genotype: SRSF2 P95H/wt) [%]	cell viability (MARIMO; SRSF2 genotype: SRSF2 wt/wt) [%]	cell viability (MOLM14; SRSF2 genotype: SRSF2 P95H/wt) [%]	cell viability (MOLM14; SRSF2 genotype: SRSF2 wt/wt) [%]	cell viability (OCI-AML2; SRSF2 genotype: P95H/wt) [%]	cell viability (OCI-AML2; SRSF2 genotype: wt/wt) [%]
COc1ccc2c3c1O[C@H]1C[C@@H](O)C=C[C@@]31CCN(C)C2 [Galanthamine]	103% and 106%	99.9	102	106	97.9	105	109	95
C#CCC(Cc1cnc2nc(N)nc(N)c2n1)c1ccc(C(=O)N[C@@H](CCC(=O)O)C(=O)O)cc1 (stereo partly specified) [Pralatrexate(Folotyn)]	98.1% and 106%	45.8	109	108	102	73.9	98.6	104
N=C(N)c1ccc(OCCCCCOc2ccc(C(=N)N)cc2)cc1 [Pentamidine isethionate]	53.9% and 50%	55.9	63.3	62.8	72	70.5	65.5	57.8
COC(=O)CNC(=O)C(=O)OC	93% and 96.6%	96.3	89.1	90.8	92.6	94.5	56.9	64.9
CCOC(=O)c1c(CSc2ccccc2)n(C)c2cc(Br)c(O)c(CN(C)C)c12 [Arbidol HCl]	50.6% and 70.1%	61.6	48	54.8	47.8	32.9	53.5	43.8
CC(=O)Oc1cc(C(F)(F)F)ccc1C(=O)O [Triflusal]	101% and 90.6%	99.7	98.9	101	97.7	101	92.2	102
CCN(CC)CCOC(=O)c1ccc(N)cc1Cl [Chloroprocaine HCl]	95.2% and 93.5%	97.1	103	115	98	99.3	90.7	113
O=C(c1cncc(Br)c1)N1CCC(N2CCCC2)CC1	103% and 100%	98.7	106	100	101	101	104	120
O=C(O)c1cc(/N=N/c2ccc(O)c(C(=O)O)c2)ccc1O [Olsalazine Sodium]	86.9% and 86%	81.6	88.2	92.2	85.2	88.4	94.1	90.1
COc1ccc2cc3[n+](cc2c1OC)CCc1cc2c(cc1-3)OCO2 [Berberine]	65.6% and 74.1%	72.6	67.3	62.1	75.4	81.8	52	53.8
C=C(CCC=C(C)C)[C@H]1CC[C@]2(C)[C@@H]1[C@H](O)C[C@@H]1[C@@]3(C)CC[C@H](O[C@@H]4O[C@H](CO)[C@@H](O)[C@H](O)[C@H]4O[C@@H]4O[C@H](CO)[C@@H](O)[C@H](O)[C@H]4O)C(C)(C)[C@@H]3CC[C@]12C [Ginsenoside Rk1]	107% and 97.8%	107	105	104	108	104	100	104
COc1ccc(-c2cc(=O)c3c(O)c(OC)c(O)cc3o2)cc1OC [Eupatilin]	101% and 99.5%	97	92.3	98.2	48.7	60.2	69.4	71.2
COc1c(N2C[C@@H]3CCCN[C@@H]3C2)c(F)cc2c(=O)c(C(=O)O)cn(C3CC3)c12 [Moxifloxacin hydrochloride]	104% and 99.6%	93.3	101	105	92.9	98.5	90.4	97.2
CC(S)C(=O)NCC(=O)O (stereo unspecified) [Tiopronin (Thiola)]	111% and 110%	104	105	105	100	105	100	112
C=CC(=O)Nc1ccc(CN2C(=O)N(c3cc(OC)cc(OC)c3)Cc3cnc(Nc4ccc(N5CCN(C)CC5)cc4)nc32)cc1	66.2% and 73.3%	77.8	81.2	78.8	37.9	40.1	25.8	34.5
CC(=O)O[C@H](CC(=O)O)C[N+](C)(C)C [O-Acetyl-L-carnitine hydrochloride]	112% and 110%	110	110	110	101	108	105	104
Clc1cccc(Cl)c1NC1=NCCN1 [Clonidine hydrochloride (Catapres)]	98.5% and 103%	105	110	113	89.2	103	115	101
C[N+](C)(C)CC(O)CC(=O)[O-] (racemic) [DL-Carnitine hydrochloride]	101% and 105%	98.8	98.4	106	98.1	103	102	101
CC1(C)CCCC2(C)C1CCC1(C)OC(=O)CC12 (stereo unspecified) [Sclareolide (Norambreinolide)]	109% and 97.8%	99.8	95.2	98.7	101	106	102	89.7
CC(C)NCC(O)COc1ccc(COCCOC(C)C)cc1 (stereo unspecified) [Bisoprolol fumarate]	94.1% and 90.5%	89.9	93.2	94.5	83.8	91.5	93.6	99.8
CN(C)CCc1c[nH]c2ccc(CS(=O)(=O)N3CCCC3)cc12 [Almotriptan malate (Axert)]	101% and 87%	91	84.3	101	96.9	95.9	99.2	87.6
